From the supplement of paper PMC13380429

Test system: Vero E6 infected with SARS-CoV-2
Experiment: inhibition of SARS-CoV-2 cytopathic effect; higher = more antiviral protection, active = above 15
Details: 48 h

Measured: inhibition of SARS-CoV-2 cytopathic effect

COc1ccc2nc(NC(=O)Nc3ccccc3)sc2c1 [frentizole]
inactive: 1 nM -3.36% | 8.33 nM 0.96% | 100 nM -1.31% | 833.33 nM -1.35% | 10000 nM 1.78%

CO/N=C(\C(=O)N[C@@H]1C(=O)N2C(C(=O)O)=C(CSc3nc(C)c(CC(=O)O)s3)CS[C@H]12)c1csc(N)n1 [cefodizime]
inactive: 1 nM -6.45% | 8.33 nM -0.68% | 100 nM -2% | 833.33 nM -0.21% | 10000 nM -4.2%

C/C(=N\NC(=N)N)c1cc(NC(=O)CCCCCCCCC(=O)Nc2cc(/C(C)=N/NC(=N)N)cc(/C(C)=N/NC(=N)N)c2)cc(/C(C)=N/NC(=N)N)c1 [semapimod]
inactive: 1 nM 1.18% | 8.33 nM 2.42% | 100 nM 5.39% | 833.33 nM 7.62% | 10000 nM 7.5%

N[C@@H](C(=O)N[C@@H]1C(=O)N2C(C(=O)O)=C(Cl)CS[C@H]12)c1ccccc1 [cefaclor]
inactive: 1 nM -2.43% | 8.33 nM -5.19% | 100 nM 1.55% | 833.33 nM -1.09% | 10000 nM 5.72%

CC(=O)[O-].CC(=O)[O-].N.NC1CCCCC1.[Cl-].[Cl-].[Pt+4] [satraplatin]
inactive: 1 nM 3.89% | 8.33 nM -0.13% | 100 nM 2.26% | 833.33 nM 1.69%
active: 10000 nM 23.8%

Nc1n[nH]c2nc3ccccc3nc12 [CDK1-5-inhibitor]
inactive: 1 nM 0.56% | 8.33 nM 0.41% | 100 nM 0.84% | 833.33 nM 0.94% | 10000 nM -3.33%

CCC[C@H](NC(=O)[C@@H]1[C@H]2CCC[C@H]2CN1C(=O)[C@@H](NC(=O)[C@@H](NC(=O)c1cnccn1)C1CCCCC1)C(C)(C)C)C(=O)C(=O)NC1CC1 [telaprevir]
inactive: 1 nM 0.02% | 8.33 nM -0.75% | 100 nM 0.71% | 833.33 nM 5.12% | 10000 nM -2.66%

COC(=O)[C@@H](N)CCCNC(=N)N[N+](=O)[O-]
inactive: 1 nM 0.94% | 8.33 nM -2.09% | 100 nM -1.83% | 833.33 nM -3.06% | 10000 nM -0.4%

CCCS(=O)(=O)Nc1ccc(F)c(C(=O)c2c[nH]c3ncc(Cl)cc23)c1F
inactive: 1 nM 0.68% | 8.33 nM 0.41% | 100 nM -0.45% | 833.33 nM 2.16% | 10000 nM 1.71%

c1ccc2sc(SNC3CCCCC3)nc2c1 [N-cyclohexyl-2-benzothiazolesulfenamide]
inactive: 1 nM 2.74% | 8.33 nM 0.54% | 100 nM -0.9% | 833.33 nM -0.46% | 10000 nM -3.64%

Nc1ncc(Cc2ccc(Br)cc2)s1
inactive: 1 nM -0.22% | 8.33 nM 1.1% | 100 nM 2.74% | 833.33 nM 2.26% | 10000 nM 2.73%

CC(=O)Oc1ccc(C(c2ccc(OC(C)=O)cc2)c2ccccn2)cc1 [bisacodyl]
inactive: 1 nM 0.11% | 8.33 nM -1.99% | 100 nM -2.25% | 833.33 nM 1.04% | 10000 nM 2.49%

Cn1nc(-c2cccc(F)c2)n(C)c1=S [suritozole]
inactive: 1 nM 3.45% | 8.33 nM 1.68% | 100 nM 1.49% | 833.33 nM 1.52% | 10000 nM 1.85%

NC(=O)CN1CC[C@@H](NC(=O)[C@@H]2CCCN2)C1=O
inactive: 1 nM 1.05% | 8.33 nM -1.41% | 100 nM 0.01% | 833.33 nM 0.9% | 10000 nM 0.65%

CCC(=O)NO
inactive: 1 nM 3% | 8.33 nM 3.18% | 100 nM 1.27% | 833.33 nM 1.39% | 10000 nM 2.29%

CCN(CC)C(=O)N[C@H]1C[C@@H]2c3cccc4[nH]cc(c34)C[C@H]2N(C)C1 [terguride]
inactive: 1 nM -0.35% | 8.33 nM -0.23% | 100 nM -0.57% | 833.33 nM -2.15% | 10000 nM -0.04%

Cc1[nH]c2ccc(F)cc2c1-c1nc2c3cccnc3c3ncccc3c2[nH]1
inactive: 1 nM 0.2% | 8.33 nM 1.01% | 100 nM 0.29% | 833.33 nM -0.86% | 10000 nM 2.7%

CC(Oc1ccc(O)cc1)(P(=O)(O)O)P(=O)(O)O
inactive: 1 nM -3.21% | 8.33 nM -1.85% | 100 nM 3.91% | 833.33 nM -1.36% | 10000 nM -1.37%

C[C@@H](CN1CCC(Cc2ccccc2)CC1)[C@@H](O)c1ccc(O)cc1
inactive: 1 nM -1.15% | 8.33 nM -0.92% | 100 nM -0.78% | 833.33 nM -2.61% | 10000 nM -5.49%

OB1OCc2cc(F)ccc21 [tavaborole]
inactive: 1 nM -0.98% | 8.33 nM 1.46% | 100 nM -1.21% | 833.33 nM 2.11% | 10000 nM -2.53%
